Data: PubChem BioAssay AID540254 (Southern Research Specialized Biocontainment Screening …, 2011)
Among all 1,800 compounds or so, fewer than 10 were called active. Only a sample is shown. Results with a measured potency or affinity are listed apart. Values without a mark were called inactive. How the calls were made is not given here.

Assay: antiviral activity against H1N1 influenza, dose response, cell-based, strain KY180 (AID 540254)
Conditions: H1N1 KY180 influenza antiviral cell-based screen; series mostly up to 40 µM; inhibition: at the top concentration

Compared with Cc1cccc2sc(NNC(=O)c3ccc(S(=O)(=O)N4CCc5ccccc5C4)cc3)nc12, COC(=O)c1c(C)oc2ccc(N(C(=O)c3ccncc3)S(=O)(=O)c3ccc4ccccc4c3)cc12 is higher in “inhibition” value: -2.51% for the first, -0.56% for the second.

Compared with CCOc1ccc(C(=S)NC2CCCCC2)cc1OC, Cc1cc2cc(CNC(=O)NC3CCCCC3)ccc2n1C is lower in “inhibition” value: -0.49% for the first, -0.56% for the second.

First: c1ccc2[nH]c(CSc3nc4ccccc4o3)nc2c1
Second: CC(c1ccccc1)n1c(CO)nc2ccccc21 (stereo not given)
The “inhibition” value of the first is lower: -1.51% for the first, 0% for the second.

Going from CCCCOC(=O)Nc1ccc(S(=O)(=O)Nc2cc(C)nc(C)n2)cc1 to Cc1ccc(NCCCn2cnc(C(=O)Nc3ccc(C)c(C)c3)n2)cc1C, the “inhibition” value rises from 2.95% to 3.93%.

First: Cc1cc(C(=O)N/N=C/c2c(C)[nH]n(-c3ccccc3)c2=O)n[nH]1
Second: CC1=NN(c2ccccc2)C(=O)/C1=C/c1c(O)n(-c2ccc(F)cc2)[nH]c1=O
The “inhibition” value of the first is lower: -1.12% for the first, 2.01% for the second.

First: C=CCOc1cccc(/C=N/NC(=O)CC(=O)NC2CCCCC2)c1
Second: Cn1c(SCC(=O)NC2CC2)nnc1-c1ccccn1
The “inhibition” value of the first is lower: 0.5% for the first, 1.12% for the second.

Going from O=C(CSc1n[nH]c(-c2ccccn2)n1)Nc1cccc(Cl)c1 to O=C(Nc1nc(-c2ccccn2)cs1)c1ccco1, the “inhibition” value rises from -5.15% to 1.51%.

CN(C)CCCNC(=O)c1ccc(-c2cc(O)c3ncccc3c2)cc1 and O=C(O)c1ccc(N=Nc2c(O)ccc3ncccc23)cc1 are the same in “inhibition” value: 0% for the first, 0% for the second.

Going from Oc1ccc(N=Nc2c(O)ccc3ccccc23)cc1 to COc1cccc(N=Nc2ccc3ccccc3c2O)c1, the “inhibition” value rises from 0% to 2.01%.

Compared with CC1=NN(c2ccc(C)cc2)C(=O)/C1=C\C=C\c1ccccc1, CCOc1ccc(-n2c(SCC(=O)Nc3ccccc3C)n[nH]c2=O)cc1 is higher in “inhibition” value: -2.51% for the first, 1.27% for the second.

Compared with Cc1ccc(C(=O)N/C(=C\c2cccc([N+](=O)[O-])c2)C(=O)NCc2ccncc2)cc1, Cc1ccc(S(=O)(=O)C2(C(=O)NCc3ccc4c(c3)OCO4)CC2)cc1 is lower in “inhibition” value: 3.8% for the first, 0% for the second.

First: CN(C)S(=O)(=O)c1ccc(NC(=O)CSc2ncnc3ccccc23)cc1
Second: CN(CC(=O)NCc1ccccn1)S(=O)(=O)c1ccc(Br)cc1
The “inhibition” value of the first is higher: 3.52% for the first, 0% for the second.

Going from O=C(Cn1cnc([N+](=O)[O-])n1)N/N=C/c1ccccc1O to Cc1ccn(CC(=O)N/N=C/c2cc([N+](=O)[O-])ccc2O)n1, the “inhibition” value falls from 2.53% to -1.27%.

Compared with Clc1cc2cccnc2c2ncccc12, Clc1ccc(OCc2nc(-c3ccncc3)no2)c(Br)c1 is higher in “inhibition” value: -1.12% for the first, -0.56% for the second.

Going from O=C(N/N=C(\Cc1ncc[nH]1)c1ccccc1)c1ccncc1 to COc1cccc(C(=O)O/N=C(\N)c2ccncc2)c1, the “inhibition” value rises from -1.51% to -0.25%.

Going from CCOC(=O)Cc1nnc(NC(=O)C(CC)Sc2nncn2C)s1 (stereo not given) to CC(=O)Nc1cccc(NC(=O)CSc2nn3c(=O)c(C)nnc3s2)c1, the “inhibition” value falls from 1.97% to 0.5%.

Going from Cc1ccc(NC(=O)COc2cccc3ccc(C)nc23)c(Br)c1 to COc1cccc2c(=O)n(CC(=O)Nc3ccc(F)cc3F)ccc12, the “inhibition” value falls from 0.5% to 0%.

Going from COc1cc(O)c(/C=N/NC(=O)c2ccncc2)c(OC)c1[N+](=O)[O-] to O=C(N/N=C/c1cc([N+](=O)[O-])ccc1O)c1cccc(N2CCCC2=O)c1, the “inhibition” value rises from -0.49% to 0.22%.

Going from CC(=NNC(=S)N1CC2CCC(CC2)C1)c1nccs1 to CC(=NNC(=S)N1CC2CCC(CC2)C1)c1ccncn1, the “inhibition” value rises from -3.44% to -2.95%.

CCOc1cccc(/C=N/NC(=O)c2cccnc2)c1O and O=C(N/N=C/c1cc(O)ccc1Br)c1cccnc1 are the same in “inhibition” value: 0% for the first, 0% for the second.

Going from O=C1/C(=C/c2ccc(O)c(O)c2)SC(=S)N1Nc1ccccc1 to CN1C(=O)/C(=C/c2cc(N=Nc3ccccc3)ccc2O)SC1=S, the “inhibition” value falls from -0.56% to -5.15%.

First: CN1CCN(c2ccc(N)cc2)CC1
Second: C=CC(=O)Nc1ccc(N(C)c2ccnc(Nc3ccc(N4CCN(C)CC4)cc3)n2)cc1
The “inhibition” value of the first is higher: -0.5% for the first, -2.51% for the second.

COC(=O)Cn1c(=O)c2c(nc3n2CC(C)CN3c2ccc(C)c(C)c2)n(C)c1=O (stereo not given) and Cc1cc(C)cc(N2C(=O)C3NN=C(C(=O)OCc4ccccc4)C3C2=O)c1 (stereo not given) are the same in “inhibition” value: 0.5% for the first, 0.5% for the second.

First: CCCNC(=O)COC(=O)/C=C/c1ccco1
Second: CC(C)CC(C(=O)OCC(=O)Nc1ncc(Cl)cc1Cl)N1C(=O)c2ccccc2C1=O (stereo not given)
The “inhibition” value of the first is lower: -0.5% for the first, 0.56% for the second.

Going from CC(C)CCNC(=O)CCC(=O)NNc1nc2ccccc2c2nc(-c3ccccc3)nn12 to Cc1cccc(NC(=O)CCN2C(=O)c3ccccc3S2(=O)=O)c1C, the “inhibition” value rises from -0.56% to 2.53%.

First: CCOc1ccc(NS(=O)(=O)c2ccc(NS(=O)(=O)c3ccc(SC)cc3)cc2)cc1
Second: CC(=O)N(Cc1ccc(F)cc1)C1=C(NCCc2ccccc2)C(=O)c2ccccc2C1=O
The “inhibition” value of the first is higher: 0.67% for the first, -5.15% for the second.

Going from COc1ccc(C(C)=O)cc1COC(=O)[C@H](Cc1ccccc1)NC(=O)c1ccco1 to COc1ccc(C(=O)N/N=C(\C)c2ccccn2)cc1OC, the “inhibition” value falls from 2.46% to -2.91%.

Going from CCN1/C(=C/c2ccc3cc(C)cc(C)c3[n+]2CC)Sc2cc(C)ccc21 to CCN(CC)CCN1C(=O)c2oc3ccc(F)cc3c(=O)c2C1c1ccncc1 (stereo not given), the “inhibition” value rises from -2.95% to 0%.

Cc1ccc(O)c(N=NC2=C(O)CC(C)(C)CC2=O)c1 and CCN(Cc1ccccc1)c1ccc(N=Nc2nn(C)c(C)c2[N+](=O)[O-])cc1 are the same in “inhibition” value: -1.12% for the first, -1.12% for the second.

First: COC(=O)c1cc(S(=O)(=O)N2CCCCCC2)c[nH]1
Second: Cc1ccc(NC(=O)N2CCCCCC2)cc1C
The “inhibition” value of the first is higher: 2.91% for the first, 0% for the second.

Going from O=C(O)c1ccc(N2C(=O)/C(=C/c3ccc(-c4ccc([N+](=O)[O-])cc4)o3)C=C2c2ccccc2)cc1 to Cc1c(N=Nc2c(O)n(Cc3ccccc3)c(=O)[nH]c2=O)c(=O)n(-c2ccccc2)n1C, the “inhibition” value falls from 0.25% to -1.51%.

Going from O=C(NCc1ccccn1)C(=O)N/N=C/c1ccccc1O to O=C(CN1C(=O)C2CCCCC2C1=O)Nc1nc(-c2ccccn2)cs1 (stereo not given), the “inhibition” value falls from -2.01% to -4.7%.

Going from CCCN1C(=O)/C(=C2\SC(N3CCCCC3)=NC2=O)c2ccccc21 to CCOC(=O)N1CCN(c2c(NCCc3ccccc3)c(=O)c2=O)CC1, the “inhibition” value rises from -4.25% to 9.34%.

Going from COc1cc(C=O)ccc1OCC(=O)Nc1ccc2c(c1)OCO2 to O=C1CCC(=O)N1CCC(c1ccc(F)cc1)c1ccco1 (stereo not given), the “inhibition” value rises from -0.98% to 1.27%.

Compared with CN(C)c1ccc(N=Cc2ccco2)cc1, Cc1nc2sccn2c(=O)c1S(=O)(=O)Nc1cccc(Cl)c1C is higher in “inhibition” value: -2.91% for the first, -0.25% for the second.
